Compound activity as filed in PubChem.
Exocytosis inh – blocks lytic granule exocytosis; TALL-104 LAMP-1 surface exposure, flow cytometry; cells stimulated with thapsigargin and PMA; inhibition, % at 10 µM; 360,000 tested, 0.66% active; AID 651702;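 active = inhibition above about 55%, limit read from the data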
TLR4-MyD88 BLA – blocks binding of human TLR4 to MyD88 | 200,000 tested, 0.18% active | inhibition, % at 8.4 µM | HeLa CL3-4 TLR4/MyD88 BLA complementation, FRET ratio | O00206+Q99836; in the data active = inhibition above about 25%;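 also: 0% = vehicle and 100% = reference inhibitor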
NOD2 RIPK2 PPI – blocks binding of human NOD2 to RIPK2. O43353. CHO BLA complementation NOD2-RIPK2, CCF4 ratio. inhibition, % at 4.98 µM. 360,000 tested, 0.38% active. AID 624267; in the data active = inhibition above about 21%;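 also: 0% = vehicle only and 100% = reference blocker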
ABHD5-PLIN5 inh – blocks binding of human ABHD5 to perilipin-5 | Q00G26+Q8WTS1 | Split G. princeps luciferase complementation, luminescence, 4 h | inhibition, % at 4 µM | 360,000 tested, 0.78% active;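 active = inhibition above the mean inhibition across every tested compound plus 3 SD, cut at about 22% in these data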;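 also: 0% = DMSO only wells and the 100% control is not disclosed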
PRMT1 inh – inhibitors of human PRMT1; 370,000 tested, 1.3% active; Q99873; inhibition, % at 2.79 µM; recombinant PRMT1, activity-based probe fluorescence polarization; AID 652257;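 active = inhibition above about 21% made by adding two undisclosed values, limit read from the data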
TLR9-MyD88 inh – blocks human TLR9 binding to MyD88 | Q9NR96+Q99836 | AID 504734 | inhibition, % at 4.98 µM | 340,000 tested, 0.21% active | CHO BLA complementation TLR9-MyD88, CCF4 FRET ratio;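 active = inhibition above the mean over all tested compounds plus 3 SD, cut at about 21% in these data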;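 also: 0% = DMSO only wells and 100% = clavulanate BLA inhibitor control wells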
TLR9-MyD88 conf – TLR9-MyD88 interaction inhibition, confirmation. shares compounds with TLR9-MyD88 inh. CHO TLR9/MyD88 BLA complementation, CCF4 FRET ratio. inhibition, % at 4.98 µM. 680 tested, 51% active. AID 540250;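 active = mean inhibition across three repeats above about 21% taken from the earlier screen, limit read from the data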;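 also: blue over green emission ratio reports constitutive TLR9 MyD88 association via BLA complementation; 0% = DMSO vehicle wells and 100% = clavulanate BLA inhibitor wells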
BLA counter-1 – non-selective beta-lactamase inhibitors in TLR9-MyD88 counter-screen. shares compounds with TLR9-MyD88 inh. CHO-BLA cells, CCF4 FRET ratio, BLA reporter. inhibition, % at 4.98 µM. 680 tested, 7% active. AID 540251;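 active = mean inhibition above a 50% cutoff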;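 also: counterscreen of TLR9-MyD88 hits on CMV-driven BLA in CHO-K1 cells; 0% = DMSO alone and 100% = clavulanate blocking BLA; higher means less blue over green ratio so more BLA blockade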
TLR9 CHO cytotox – counter-screen for TLR9-MyD88 inhibitors: cytotoxicity in CHO cells; shares compounds with TLR9-MyD88 inh; luminescence; inhibition, % at 4.98 µM; 680 tested, 39% active; AID 588336; in the data active = inhibition above about 11%
ABHD5 PLIN5 conf – confirmation of human ABHD5-PLIN5 interaction inhibitors. 2,200 tested, 67% active. biochemical ABHD5-PLIN5 interaction, luminescence. inhibition, % at 4 µM. shares compounds with ABHD5-PLIN5 inh; in the data active = inhibition above about 23%;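 also: 0% = DMSO vehicle wells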
HNF4 split-luc – active in HNF4 split-luciferase counter-screen for ABHD5-PLIN5 inhibitors; HNF4 dimerization, luminescence, biochemical; 2,200 tested, 77% active; AID 651674; inhibition, % at 4 µM; shares compounds with ABHD5-PLIN5 inh;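 active = mean inhibition across replicate wells exceeding the computed hit threshold, cut at about 13% in these data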;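 also: light from luciferase halves that rejoin when HNF4 fusion proteins dimerize; 0% = DMSO only wells and the 100% control is not given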
NOD2-RIPK2 conf – confirmation of human NOD2-RIPK2 interaction inhibitors; shares compounds with NOD2 RIPK2 PPI; CHO cells, NOD2-RIPK2 BLA complementation, CCF4 FRET; inhibition, % at 4.98 µM; 1,200 tested, 70% active; AID 624370;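 active = mean inhibition across replicates above a set limit taken from the earlier primary screen, cut at about 21% in these data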;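 also: 0% = DMSO-only wells and the high end = clavulanate BLA-blocked wells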
BLA counter-2 – NOD2-RIPK2 counterscreen BLA reporter activity | shares compounds with NOD2 RIPK2 PPI | CHO BLA reporter, CCF4 FRET ratio | inhibition, % at 4.98 µM | 1,200 tested, 57% active;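 active = mean inhibition above the low-control mean inhibition plus three low-control SD, cut at about 11% in these data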;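 also: 0% = DMSO only wells and 100% = clavulanate high control wells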
Active calls of the source: *. The list is not random: actives were taken first. Their share in the collection is about 2.6%.

What do the screens show for `O=C(NCc1ccccc1)[C@H]1CCCN1C(=O)[C@H]1CCCN1C(=O)c1cccc2ccccc12`?
PRMT1 inh: 5.0

Results for O=C(O)/C(=C/c1ccco1)NC(=O)c1ccccc1 ?
Exocytosis inh: 9.1; TLR4-MyD88 BLA: -1.2; NOD2 RIPK2 PPI: -5.0; ABHD5-PLIN5 inh: 8.4; PRMT1 inh: 8.5; TLR9-MyD88 inh: 2.6

What do the screens show for `CC(=O)N(C1=C(Cl)C(=O)c2ccccc2C1=O)C1CCCCC1`?
Exocytosis inh: 89.9*; NOD2 RIPK2 PPI: 53.6*; ABHD5-PLIN5 inh: 32.6*; PRMT1 inh: 92.0*; TLR9-MyD88 inh: 48.5*; TLR9-MyD88 conf: 78.3*; BLA counter-1: 22.3; TLR9 CHO cytotox: 100.4*; ABHD5 PLIN5 conf: 84.3*; HNF4 split-luc: 109.8*; NOD2-RIPK2 conf: 92.3*; BLA counter-2: 34.1*

How did COc1ccc(-c2cc3ccc(O)cc3oc2=O)cc1OC do in these assays?
Exocytosis inh: -0.7; NOD2 RIPK2 PPI: 51.9*; ABHD5-PLIN5 inh: -3.8; PRMT1 inh: 2.6; TLR9-MyD88 inh: 40.1*; TLR9-MyD88 conf: 28.1*; BLA counter-1: 35.8; TLR9 CHO cytotox: 1.5; NOD2-RIPK2 conf: 56.1*; BLA counter-2: 59.6*

Results for Cc1cc(C)cc(C(=O)OCCCN(C)C2CN(Cc3cn(Cc4cccc(F)c4)nn3)S(=O)(=O)C2)c1 (configuration not stated) ?
PRMT1 inh: -3.3

How did CC(C)(C)c1cc(CSC(=S)NC2CCS(=O)(=O)C2)c(Br)c(C(C)(C)C)c1 (configuration not stated) do in these assays?
Exocytosis inh: -3.9; TLR4-MyD88 BLA: 1.4; NOD2 RIPK2 PPI: -0.5; ABHD5-PLIN5 inh: -2.3; PRMT1 inh: 1.7; TLR9-MyD88 inh: -6.8

How did COC(=O)CNC(=O)CN1C(=O)N(c2cccc(Cl)c2)C(N(O)C(=O)Nc2cccc(Cl)c2)C1(C)C (configuration not stated) do in these assays?
Exocytosis inh: 1.2; TLR4-MyD88 BLA: 7.2; NOD2 RIPK2 PPI: 25.8*; ABHD5-PLIN5 inh: 6.1; PRMT1 inh: -2.2; TLR9-MyD88 inh: 32.4*; TLR9-MyD88 conf: 7.6; BLA counter-1: 8.2; TLR9 CHO cytotox: 2.4; NOD2-RIPK2 conf: 14.3; BLA counter-2: 23.1*

Results for COc1ccc(OC)c(/C=C/C(=O)N2C(=O)c3cccc(N)c3C2=O)c1 ?
Exocytosis inh: -0.4; TLR4-MyD88 BLA: 17.1; NOD2 RIPK2 PPI: 21.2*; ABHD5-PLIN5 inh: 3.4; PRMT1 inh: 1.8; TLR9-MyD88 inh: 21.8*; TLR9-MyD88 conf: 16.4; BLA counter-1: 16.4; TLR9 CHO cytotox: 19.4*; NOD2-RIPK2 conf: 38.6*; BLA counter-2: 37.9*

How did CC(C)CNS(=O)(=O)CC1NCc2ccccc21 (configuration not stated) do in these assays?
PRMT1 inh: 0.8

What do the screens show for `Cc1sc(NC(=O)CSc2nc(N)cc(N)n2)c(C#N)c1C`?
Exocytosis inh: 1.7; NOD2 RIPK2 PPI: -6.8; ABHD5-PLIN5 inh: 1.9; PRMT1 inh: -0.6; TLR9-MyD88 inh: 2.7
